# Rows were chosen to be rich in hits. Some 14% of all compounds tested hit in one or more screens of this group.
# Pf growth 96h – Primary qHTS for delayed death inhibitors of the malarial parasite plastid, 96 hour incubation; P. falciparum luciferase reporter growth, 96 h; Potency, µM (titrated, usually from 28.7 µM), for the others: at the top dose activity change, negative = inhibition, actives largely listed as inhibitors; actives 6.9% (n = 320,000); AID 504834, 2011; further: potency means the concentration at half of the fitted maximal effect
#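 Luminescence readout: decreased luciferase signal marks inhibited growth of reporter-expressing P. falciparum in infected red cells (2% hematocrit, 0.05% parasitemia final), exposed to compound two generations (96 h, 37 C, 5% CO2).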
# HCV inh – qHTS Assay for Inhibitors of Hepatitis C Virus (HCV); Huh7.5.1 HCVcc-Cre infection, luciferase reporter, 44 h; actives 3.4% (n = 340,000); Potency, µM (doses to about 41.8 µM), inactives show top-dose activity change, negative = inhibition, hits mostly inhibitors; further: potency means the concentration at half of the fitted maximal effect
#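 After 44 h co-culture of compound, cells and HCVcc-Cre (~0.5 moi), substrate is added for 15 min at room temperature and luciferase measured over 15 sec. Cells were seeded at 1,000/well and pre-cultured 4 h.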
# Pf growth 48h – Primary qHTS for delayed death inhibitors of the malarial parasite plastid, 48 hour incubation; P. falciparum luciferase growth in erythrocytes, 48 h; Potency, µM (top dose mostly 28.7 µM), for inactives: at the highest dose activity change, negative = inhibition, usual class: inhibitors; actives 5.9% (n = 310,000); AID 504832, 2011; further: potency means the concentration at half of the fitted maximal effect
#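 Luminescence readout; reporter = integrated firefly luciferase in P. falciparum. RBC culture at 2% hematocrit, 0.1% parasitemia final, 37 C/5% CO2; decreased signal taken as growth inhibition.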
# HCMV antiviral – qHTS Assay for inhibitors of the human cytomegalovirus (HCMV). HFF cells, HCMV-luciferase reporter, 72 h; hits give low values. activity change, negative = inhibition, % at 57.5 µM. actives 4.5% (n = 410,000). AID 1259415, 2018; in the data active means activity change below about -60%; inconclusive means no clear call, values can overlap the other calls; inactive means above about -39%
#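 Inhibition of viral replication was scored as loss of reporter luminescence in HFFs infected with HCMV-luciferase (MOI 1 PFU/cell) for 72 h; compounds tested at 2 doses, normalized to buffer and Salinomycin controls.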
# Marburg entry inh – qHTS for inhibitors of binding or entry into cells for Marburg Virus; Marburg virus pseudotyped entry inhibition, cell reporter; Potency, µM (doses to about 37.8 µM), for inactives: at the highest dose activity change, negative = inhibition, most hits filed as inhibitors; actives 1.8% (n = 300,000); AID 540276, 2011; calls by dose curve; tested in HEK293 cells; further: potency means the concentration at half of the fitted maximal effect
# LASV entry inh – qHTS for Inhibitors of binding or entry into cells for Lassa Virus. Lassa virus pseudotype entry inhibition, cell reporter. Potency, µM (titrated, usually from 37.9 µM), for the others: top-dose activity change, negative = inhibition, actives largely listed as inhibitors. actives 1.2% (n = 300,000); calls by dose curve; tested in HEK293 cells; further: potency means the concentration at half of the fitted maximal effect; nearly all actives have a fitted effect of over 50% in size
# * = called active by the depositor; ? = inconclusive; . = no result given; ! = not active in a repeat; [ ] = dose if it differs, or a comment. Unless noted, the call rests on the fitted dose curve; in most records, active means well fitted inhibition curve with a large enough effect; inconclusive means small, poorly fitted or top-dose-only effect, or another doubt; inactive means no such curve, though single readings can be large or run the other way. On the % scale 0 is the no-effect control and ±100 the full control effect.
SMILES,Pf growth 96h,HCV inh,Pf growth 48h,HCMV antiviral,Marburg entry inh,LASV entry inh
CCOc1ccc(S(=O)(=O)N2CCN(C(=O)C3CSC4(C)CCC(=O)N34)CC2)cc1 (configuration not stated),?,-5%,-28%,3,16%,-22%
O=C(CCN1C(=O)/C(=C/c2ccccc2Cl)SC1=S)Nc1ccccc1C(=O)O,26%,-2%,2%,-28,.,.
O=C(Nc1nc2ccccc2[nH]1)c1ccc(F)cc1,1.5µM*,10%,-76%,74,?,6.5µM*
CCCCn1c(SCC(=O)Nc2cccc(OC)c2)nc2ccc(N3CCOCC3)cc2c1=O,.,8.9µM*!,9.3µM*,-20,?,7%
Cc1ccc(C(=O)NCC(=O)OCC(=O)Nc2ccc3[nH]c(=O)[nH]c3c2)cc1,35%,-2%,-6%,-14,-1%[46.1 µM],5%
Cc1ccc(N2C(=O)C3N=NN(CC(=O)N4N=C(c5ccccc5)CC4c4ccccc4)C3C2=O)cc1 (configuration not stated),-25%,14%,12µM*,51,?,.
O=C(NCc1n[nH]c(=S)n1-c1cccc(C(F)(F)F)c1)c1ccco1,?,33%,-23%,-16,1%[46.1 µM],16%
Cc1noc(C)c1S(=O)(=O)N(CC(=O)NCCc1ccc(Cl)cc1)c1ccc(C(C)C)cc1,.,.,.,5,?,24%[46.1 µM]
COc1cccc(OCc2cc(C(=O)NCc3ccccn3)no2)c1,61%,2%,18%,39,?,-4%[46.1 µM]
O=C(c1cc2ccccc2o1)N1CCN(S(=O)(=O)c2ccc(F)c(F)c2F)CC1,10µM*,2%,8.3µM*,-35,.,.
Cc1ccc2c(CC(=O)N3CCN(S(=O)(=O)c4cccs4)CC3)coc2c1,.,-2%,-13%,11,-18%[46.1 µM],-14%
Cc1ccc(OCC(=O)NCC2(N3CCN(C)CC3)CCCCC2)cc1C,.,.,.,-37,?,12%[46.1 µM]
Clc1ccccc1-c1nnc(COc2ccccc2)o1,.,.,.,80,?,?
C=CCNC(=O)/C(C#N)=C\c1cc(Cl)c(O)c(OCC)c1,?,-10%,-4%,-23,22%,-3%
CCN(C(=O)c1cc2c(=O)n3cccc(C)c3nc2s1)c1ccc(C)c(C)c1,.,.,.,22,?,-28%[46.1 µM]
CCn1c(=O)cc(OCC(=O)NCc2ccccc2OC)c2ccccc21,.,.,.,-9,-27%[46.1 µM],4%[46.1 µM]
CC(C)C/C(O)=C/c1nc2cc(Cl)ccc2oc1=O,?,1%,?,-33,?,?
CCOC(=O)C1CCN(C2=C(NS(=O)(=O)c3ccc(Br)cc3)C(=O)c3ccccc3C2=O)CC1,?,12%,?,19,.,.
COC(=O)c1ccccc1COc1cccn2c(N(C)CC3CC3)c(C)nc12,.,.,.,-99*,.,.
Cc1ccc(CSc2nnc(-c3cccs3)n2C)cc1,16%,7%,12µM*,-15,3%,4%
O=C1N/C(=N/O)S/C1=C/c1cccc([N+](=O)[O-])c1,?,6%,13%,-9,4%[46.1 µM],0%
CC(=O)Nc1nnc(SCC(=O)NCC2CCCO2)s1 (configuration not stated),-8%,19%,9%,39,-7%,-7%
Cc1ccccc1-n1ncc2c1CC(C)(C)CC2NC(=O)c1ccncc1 (configuration not stated),16%,19%,-14%,15,0%,-9%
Cc1nc2ccn(Cc3ccco3)c(=O)c2cc1C(=O)N1CCN(c2ccc(F)cc2)CC1,.,.,.,45,.,-14%[46.1 µM]
CC(C)(C)c1ccc(Cn2nnc3c(=O)[nH]c(C4CCCN(C(=O)Cc5cccs5)C4)nc32)cc1 (configuration not stated),5.2µM*,-3%,?,-13,?,?
SMILES,Pf growth 96h,HCV inh,Pf growth 48h,HCMV antiviral,Marburg entry inh,LASV entry inh
COc1ccc(C[C@@H]2OC3(C=CC(=O)C=C3)O[C@H]2Cc2ccc(OC)cc2)cc1,.,4µM*,.,.,2.5µM*,?
Cc1ccc2nc(NC(=S)NC(=O)c3cccs3)sc2c1,-55%,-3%,97%,15,26%,?
O=c1[nH]c(-c2ccccc2)cn1C1CCN(Cc2ccc(-c3nc4ccccc4nc3-c3ccccc3)cc2)CC1,.,.,.,118,.,.
O=c1c2cnn(-c3ccccc3)c2nc(-c2ccco2)n1-c1ccccc1,10µM*,13µM*,10µM*,-71*,?,?
COCCCNC(=O)c1ccc2c(=O)n(CC3CCCO3)c(=S)[nH]c2c1 (configuration not stated),1%,11%,3%,-15,-1%,1%
CCOC(=O)c1c(C)nsc1NC(=O)C1(C)CCN1C(=O)CC (configuration not stated),.,.,.,-32,.,.
O=C(Nc1ccc2c(c1)CCCN2C(=O)c1ccco1)c1cc([N+](=O)[O-])ccc1Cl,?,?,15µM*,-6,?,2.5µM*
Cc1ccc(C)c(-c2nn(CC(=O)Nc3cc(F)ccc3F)c(=O)c3c2CCCC3)c1,.,.,.,5,-24%[46.1 µM],-1%[46.1 µM]
Nc1nc(F)nc2c1ncn2[C@@H]1O[C@H](CO)[C@@H](O)[C@@H]1O,-30%,3%,2%,.,2%,?
CC(=O)c1ccc(Cc2ccc(C(C)=O)s2)s1,.,.,.,18,.,.
O=C(CCN1C(=O)C2C3C=CC(C4CC34)C2C1=O)Oc1cccc2cccnc12 (configuration not stated),-35%,?,?,-95*,16µM*,-20%
COc1ccc(C(=O)c2c(NC(C)=O)sc3c2CCN(C(=O)OC(C)(C)C)C3)cc1,9.3µM*,-12%,8.3µM*,?,?,?
NC(=O)c1ccsc1NC(=O)CN1C(=O)NC2(CCCCC2)C1=O,7%,17%,2%,-105*,.,.
COc1ccc(-c2cc(-c3ccc(C)cc3)nc3c2COc2ccccc2-3)cc1,.,.,.,-3,4%[46.1 µM],?

# Assay outcomes as filed in PubChem BioAssay.
